Test results: PubChem BioAssay AID1159580 (chemical genetic matrix, 2015)
Hit rate of the full screen: of about 5,500 compounds, about 2,000 (36%) were called active. Roughly 18% stayed inconclusive and do not appear here. Cut-off read from the data, not from the text of the source: active = normalized growth mostly below about 0.91 (no sharp cut-off); inconclusive = no clear call, values can overlap the other calls; inactive = mostly above about 0.92. The list shows a part of the results.

Assay: chemical genetic growth profiling, strain panel (AID 1159580);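 note: tested at 20 µM; growth read once vehicle control cultures reached saturation at 30 °C; 1 = growth at the plate median or of vehicle wells; lower values mean less growth of the strain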
Settings: growth OD

Measured: normalized growth

CC(C)c1ccc2c(c1)CCC1[C@](C)(CN)CCC[C@]21C (stereo partly specified)
inactive: S. cerevisiae deletion strains, locus YKL068W, active compounds read low 0.982 | S. cerevisiae deletion strains, locus YKL085W, strain MDH1 (second series), active compounds read low 0.978 | S. cerevisiae deletion strains, locus YKL085W, strain MDH1, active compounds read low 0.978 | S. cerevisiae deletion strains, locus YKL160W, strain elf1, active compounds read low 0.952 | S. cerevisiae deletion strains, locus YKR026C, strain gcn3, active compounds read low 1.02 | S. cerevisiae deletion strains, locus YKR091W, strain srl3, active compounds read low 1.01 | S. cerevisiae deletion strains, locus YLL001W, strain dnm1, active compounds read low 0.963 | S. cerevisiae deletion strains, locus YLL026W, active compounds read low 1.01 | S. cerevisiae deletion strains, locus YLL041C, strain sdh2, active compounds read low 1.02 | S. cerevisiae deletion strains, locus YLR027C, strain aat2, active compounds read low 0.978 | S. cerevisiae deletion strains, locus YLR039C, strain RIC1, active compounds read low 1.28 | S. cerevisiae deletion strains, locus YLR113W, strain HOG1, active compounds read low 0.999 | S. cerevisiae deletion strains, locus YLR221C, strain rsa3, active compounds read low 0.953 | S. cerevisiae deletion strains, locus YLR258W, strain gsy2, active compounds read low 0.948 | S. cerevisiae deletion strains, locus YLR262C, strain YPT6 (second series), active compounds read low 0.959 | S. cerevisiae deletion strains, locus YLR262C, strain YPT6, active compounds read low 1.1 | S. cerevisiae deletion strains, locus YLR320W, strain mms22, active compounds read low 0.899 | S. cerevisiae deletion strains, locus YLR357W, strain rsc2, active compounds read low 0.976 | S. cerevisiae deletion strains, locus YLR384C, strain iki3, active compounds read low 0.999 | S. cerevisiae deletion strains, locus YML120C, strain ndi1, active compounds read low 0.92 | S. cerevisiae deletion strains, locus YMR058W, strain fet3, active compounds read low 0.932 | S. cerevisiae deletion strains, locus YMR125W, strain sto1, active compounds read low 0.93 | S. cerevisiae deletion strains, locus YMR129W, active compounds read low 1.01 | S. cerevisiae deletion strains, locus YMR205C, strain PFK2, active compounds read low 0.933 | S. cerevisiae deletion strains, locus YMR231W, strain pep5, active compounds read low 1.03 | S. cerevisiae deletion strains, locus YNL183C, strain NPR1, active compounds read low 0.951 | S. cerevisiae deletion strains, locus YNL209W, strain ssb2, active compounds read low 0.975 | S. cerevisiae deletion strains, locus YNL248C, strain rpa49, active compounds read low 1.01 | S. cerevisiae deletion strains, locus YNL250W, strain rad50, active compounds read low 0.936 | S. cerevisiae deletion strains, locus YNL271C, strain bni1, active compounds read low 0.979 | S. cerevisiae deletion strains, locus YNL322C, strain KRE1 (second series), active compounds read low 1.01 | S. cerevisiae deletion strains, locus YNR049C, strain mso1, active compounds read low 1.03 | S. cerevisiae deletion strains, locus YOL012C, strain htz1 0.217 | S. cerevisiae deletion strains, locus YOR001W, strain rrp6, active compounds read low 1.02 | S. cerevisiae deletion strains, locus YOR070C, strain gyp1, active compounds read low 0.978 | S. cerevisiae deletion strains, locus YOR080W, strain dia2, active compounds read low 0.995 | S. cerevisiae deletion strains, locus YOR083W, strain WHI5, active compounds read low 0.904 | S. cerevisiae deletion strains, locus YOR106W, strain vam3, active compounds read low 0.92 | S. cerevisiae deletion strains, locus YOR231W, strain MKK1, active compounds read low 0.963 | S. cerevisiae deletion strains, locus YOR265W, strain rbl2, active compounds read low 0.999 | S. cerevisiae deletion strains, locus YPL051W, strain arl3, active compounds read low 0.988 | S. cerevisiae deletion strains, locus YPL078C, strain atp4, active compounds read low 0.896 | S. cerevisiae deletion strains, locus YPL106C, strain sse1, active compounds read low 0.939 | S. cerevisiae deletion strains, locus YPL240C, strain hsp82, active compounds read low 0.988 | S. cerevisiae deletion strains, locus YPL256C, strain CLN2, active compounds read low 0.979 | S. cerevisiae deletion strains, locus YPR141C, strain kar3, active compounds read low 0.92
active: S. cerevisiae deletion strains, locus YKL009W, strain mrt4, active compounds read low 0.868 | S. cerevisiae deletion strains, locus YKL190W, strain CNB1, active compounds read low 0.211 | S. cerevisiae deletion strains, locus YKR001C, strain vps1, active compounds read low 0.0635 | S. cerevisiae deletion strains, locus YLR058C, strain SHM2, active compounds read low 0.17 | S. cerevisiae deletion strains, locus YLR102C, strain apc9, active compounds read low 0.922 | S. cerevisiae deletion strains, locus YLR268W, strain sec22, active compounds read low 0.092 | S. cerevisiae deletion strains, locus YLR330W, strain CHS5, active compounds read low 0.262 | S. cerevisiae deletion strains, locus YLR342W, strain FKS1 (second series), active compounds read low 0.269 | S. cerevisiae deletion strains, locus YLR342W, strain FKS1, active compounds read low 0.836 | S. cerevisiae deletion strains, locus YLR370C, strain arc18, active compounds read low 0.865 | S. cerevisiae deletion strains, locus YLR371W, strain rom2, active compounds read low 0.286 | S. cerevisiae deletion strains, locus YLR418C, strain cdc73, active compounds read low 0.11 | S. cerevisiae deletion strains, locus YML016C, strain PPZ1, active compounds read low 0.513 | S. cerevisiae deletion strains, locus YML032C, strain rad52, active compounds read low 0.32 | S. cerevisiae deletion strains, locus YML124C, strain tub3, active compounds read low 0.198 | S. cerevisiae deletion strains, locus YMR078C, strain ctf18, active compounds read low 0.654 | S. cerevisiae deletion strains, locus YMR223W, strain ubp8, active compounds read low 0.177 | S. cerevisiae deletion strains, locus YMR263W, strain SAP30, active compounds read low 0.642 | S. cerevisiae deletion strains, locus YMR307W, strain GAS1, active compounds read low 0.16 | S. cerevisiae deletion strains, locus YNL067W, strain RPL9B, active compounds read low 0.62 | S. cerevisiae deletion strains, locus YNL071W, strain lat1, active compounds read low 0.737 | S. cerevisiae deletion strains, locus YNL128W, strain TEP1, active compounds read low 0.279 | S. cerevisiae deletion strains, locus YNL153C, strain GIM3, active compounds read low 0.262 | S. cerevisiae deletion strains, locus YNL233W, strain BNI4, active compounds read low 0.414 | S. cerevisiae deletion strains, locus YNL298W, strain CLA4, active compounds read low 0.839 | S. cerevisiae deletion strains, locus YNL307C, strain MCK1, active compounds read low 0.132 | S. cerevisiae deletion strains, locus YNL322C, strain KRE1, active compounds read low 0.599 | S. cerevisiae deletion strains, locus YNR052C, strain pop2, active compounds read low 0.0663 | S. cerevisiae deletion strains, locus YOL006C, strain TOP1, active compounds read low 0.139 | S. cerevisiae deletion strains, locus YOL147C, strain pex11, active compounds read low 0.0811 | S. cerevisiae deletion strains, locus YOR061W, strain CKA2, active compounds read low 0.417 | S. cerevisiae deletion strains, locus YOR069W, strain VPS5, active compounds read low 0.847 | S. cerevisiae deletion strains, locus YOR136W, strain idh2, active compounds read low 0.257 | S. cerevisiae deletion strains, locus YOR144C, strain elg1, active compounds read low 0.372 | S. cerevisiae deletion strains, locus YOR184W, strain ser1, active compounds read low 0.124 | S. cerevisiae deletion strains, locus YOR270C, strain vph1, active compounds read low 0.577 | S. cerevisiae deletion strains, locus YOR290C, strain snf2, active compounds read low 0.85 | S. cerevisiae deletion strains, locus YOR316C, strain cot1, active compounds read low 0.837 | S. cerevisiae deletion strains, locus YPL055C, strain LGE1, active compounds read low 0.404 | S. cerevisiae deletion strains, locus YPL241C, strain CIN2, active compounds read low 0.865 | S. cerevisiae deletion strains, locus YPR119W, strain clb2, active compounds read low 0.923 | S. cerevisiae deletion strains, locus YPR163C, strain tif3, active compounds read low 0.072 | S. cerevisiae deletion strains, locus YPR167C, strain met16, active compounds read low 0.731 | S. cerevisiae deletion strains, strain wtn01, active compounds read low 0.146 | S. cerevisiae strains, strain wild type, active compounds read low 0.255
